Read-out in test [1]: Tissue Factor, F3 (gene 2152)
In words: BSK_CASM3C_TissueFactor: BioMAP Diversity Plus: CASM3C Assay for Tissue Factor Biomarker Activity (AID 2283052).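 Further: cell surface tissue factor protein level read by ELISA.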 To be noted: primary human coronary artery smooth muscle cells; actives raise or lower the signal.

Read-out in test [2]: Interferon-gamma inducible Protein 10 (IP10), CXCL10 (gene 3627)
In words: BSK_hDFCGF_IP10: BioMAP Diversity Plus: hDFCGF Assay for Interferon-gamma inducible Protein 10 (IP10) Biomarker Activity (AID 2283053). The note with it: primary human foreskin fibroblasts; actives raise or lower the signal. In outline:
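Primary human foreskin fibroblasts exposed to chemicals for 24 h. IP-10 measured by ELISA; changes fitted bidirectionally against DMSO baseline.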

Read-out in test [3]: Urokinase-type plasminogen activator receptor (uPAR), PLAUR (gene 5329)
In words: BSK_CASM3C_uPAR: BioMAP Diversity Plus: CASM3C Assay for Urokinase-type plasminogen activator receptor (uPAR) Biomarker Activity (AID 2283054).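 Further: cell-surface uPAR protein level quantified by ELISA.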 To be noted: primary human coronary artery smooth muscle cells; actives raise or lower the signal.

Read-out in test [4]: Vascular cell adhesion molecule 1 (VCAM1), VCAM1 (gene 7412)
The test can be described thus: BSK_CASM3C_VCAM1: BioMAP Diversity Plus: CASM3C Assay for Vascular cell adhesion molecule 1 (VCAM1) Biomarker Activity (AID 2283055).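 Further: VCAM-1 protein level quantified by ELISA on the cells.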 The note with it: primary human coronary artery smooth muscle cells; actives raise or lower the signal.

Read-out in test [5]: Collagen III, COL3A1 (gene 1281)
In words: BSK_hDFCGF_CollagenIII: BioMAP Diversity Plus: hDFCGF Assay for Collagen III Biomarker Activity (AID 2283056). To be noted: primary human foreskin fibroblasts; actives raise or lower the signal. The gist of the method:
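Cells: human foreskin fibroblasts, primary. Dosing followed by 24 h incubation, then ELISA for collagen III. Both increases and decreases scored relative to DMSO.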

Read-out in test [6]: Interleukin-8 (IL8), CXCL8 (gene 3576)
The test can be described thus: BSK_hDFCGF_IL8: BioMAP Diversity Plus: hDFCGF Assay for Interleukin-8 (IL8) Biomarker Activity (AID 2283058). To be noted: primary human foreskin fibroblasts; actives raise or lower the signal. In outline:
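IL-8 levels from compound-treated primary human fibroblasts were read by ELISA at 24 h, with DMSO serving as baseline for bidirectional fitting.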

Read-out in test [7]: Macrophage colony-stimulating factor (MCSF), CSF1 (gene 1435)
In words: BSK_hDFCGF_MCSF: BioMAP Diversity Plus: hDFCGF Assay for Macrophage colony-stimulating factor (MCSF) Biomarker Activity (AID 2283060). To be noted: primary human foreskin fibroblasts; actives raise or lower the signal. In outline:
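M-CSF levels, determined by ELISA, are taken at 24 h after dosing human skin fibroblasts. Responses in either direction are fitted with DMSO serving as the baseline.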

A short description of test [8]: BSK_hDFCGF_SRB: Viability Assessment in the BioMAP Diversity Plus: hDFCGF Assay (AID 2283061).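 Further: cells exposed to compound for 24 h before the read.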 The note with it: primary human foreskin fibroblasts. In outline:
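Cells were dosed with test chemical, cultured 24 h, fixed with 10% TCA, then stained with 0.1% SRB and read at 560 nm. The fibroblasts were human foreskin primary cells, and DMSO served as baseline.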

Read-out in test [9]: TIMP metallopeptidase inhibitor 1 (TIMP1), TIMP1 (gene 7076)
The test can be described thus: BSK_hDFCGF_TIMP1: BioMAP Diversity Plus: hDFCGF Assay for TIMP metallopeptidase inhibitor 1 (TIMP1) Biomarker Activity (AID 2283062). To be noted: primary human foreskin fibroblasts; actives raise or lower the signal. The gist of the method: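 Fibroblasts from human foreskin are treated with test chemical and harvested at 24 h. TIMP-1 is quantified by ELISA, and gain or loss of signal is scored against DMSO.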

Read-out in test [10]: Monokine induced gamma interferon (MIG), CXCL9 (gene 4283)
The test can be described thus: BSK_hDFCGF_MIG: BioMAP Diversity Plus: hDFCGF Assay for Monokine induced gamma interferon (MIG) Biomarker Activity (AID 2283063). To be noted: primary human foreskin fibroblasts; actives raise or lower the signal. In outline:
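MIG signal, determined by ELISA, reflects 24 h chemical exposure of human skin primary fibroblasts. DMSO serves as negative control and baseline.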

Read-out in test [11]: Matrix Metallopeptidase 1 (MMP1), MMP1 (gene 4312)
The test can be described thus: BSK_hDFCGF_MMP1: BioMAP Diversity Plus: hDFCGF Assay for Matrix Metallopeptidase 1 (MMP1) Biomarker Activity (AID 2283064). The note with it: primary human foreskin fibroblasts; actives raise or lower the signal. The gist of the method:
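Primary human foreskin fibroblasts exposed to chemicals for 24 h; MMP1 measured by ELISA. Cytotoxicity tracked by SRB staining in parallel cultures; bidirectional fit relative to DMSO.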

Read-out in test [12]: Vascular cell adhesion molecule 1 (VCAM1), VCAM1 (gene 7412)
The test can be described thus: BSK_hDFCGF_VCAM1: BioMAP Diversity Plus: hDFCGF Assay for Vascular cell adhesion molecule 1 (VCAM1) Biomarker Activity (AID 2283065).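 On AC50: VCAM-1 protein level quantified by ELISA after 24 h chemical exposure.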 To be noted: primary human foreskin fibroblasts; actives raise or lower the signal. In outline: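 Cells are dosed, cultured for 24 h, then VCAM-1 is quantified by ELISA; signal increases and decreases are both fitted relative to DMSO.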

Read-out in test [13]: Plasminogen activator inhibitor-1 (PAI1), SERPINE1 (gene 5054)
The test can be described thus: BSK_hDFCGF_PAI1: BioMAP Diversity Plus: hDFCGF Assay for Plasminogen activator inhibitor-1 (PAI1) Biomarker Activity (AID 2283066). The note with it: primary human foreskin fibroblasts; actives raise or lower the signal. In outline:
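Human foreskin fibroblast primary cells, 24 h chemical exposure; PAI-1 measured by ELISA. Bidirectional fitting relative to DMSO; parallel cultures stained with SRB for total protein to flag overt cytotoxicity.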

Read-out in test [14]: Intercellular Adhesion Molecule 1 (ICAM1), ICAM1 (gene 3383)
In words: BSK_KF3CT_ICAM1: BioMAP Diversity Plus: KF3CT Assay for Intercellular Adhesion Molecule 1 (ICAM1) Biomarker Activity (AID 2283067). To be noted: primary human keratinocytes with fibroblasts; actives raise or lower the signal. In outline:
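Dose the keratinocyte/fibroblast co-culture, wait 24 h, measure ICAM-1 by ELISA, then fit increases or decreases against DMSO. Cytotoxicity is checked in parallel cultures by SRB total-protein staining.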

Read-out in test [15]: Interferon-gamma inducible Protein 10 (IP10), CXCL10 (gene 3627)
The test can be described thus: BSK_KF3CT_IP10: BioMAP Diversity Plus: KF3CT Assay for Interferon-gamma inducible Protein 10 (IP10) Biomarker Activity (AID 2283068). To be noted: primary human keratinocytes with fibroblasts; actives raise or lower the signal. The gist of the method: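 Signal is secreted/surface IP-10 by ELISA in a human primary skin co-culture of keratinocytes and foreskin fibroblasts, taken 24 h post-dosing; DMSO served as negative control.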

Test [16] in a line: BSK_KF3CT_SRB: Viability Assessment in the BioMAP Diversity Plus: KF3CT Assay (AID 2283069).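 Further: total protein by sulforhodamine B staining as a cytotoxicity measure; fitted for both signal gain and loss against DMSO baseline.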 To be noted: primary human keratinocytes with fibroblasts. The gist of the method: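 Human keratinocyte and foreskin fibroblast co-culture exposed to chemical for 24 h. Total protein measured in parallel cultures by 0.1% sulforhodamine B staining after 10% TCA fixation, read at 560 nm; bidirectional fit relative to DMSO.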

Read-out in test [17]: Interleukin-1 alpha (IL1a), IL1A (gene 3552)
The test can be described thus: BSK_KF3CT_IL1a: BioMAP Diversity Plus: KF3CT Assay for Interleukin-1 alpha (IL1a) Biomarker Activity (AID 2283070). To be noted: primary human keratinocytes with fibroblasts; actives raise or lower the signal. The gist of the method: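 Primary human keratinocyte plus foreskin fibroblast co-culture, dosed and measured at 24 h in 96-well plates. IL-1a level quantified by ELISA; bidirectional fit relative to DMSO.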

Read-out in test [18]: TIMP metallopeptidase inhibitor 2 (TIMP2), TIMP2 (gene 7077)
The test can be described thus: BSK_KF3CT_TIMP2: BioMAP Diversity Plus: KF3CT Assay for TIMP metallopeptidase inhibitor 2 (TIMP2) Biomarker Activity (AID 2283071). To be noted: primary human keratinocytes with fibroblasts; actives raise or lower the signal. The gist of the method: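 Co-culture of human primary keratinocytes and foreskin fibroblasts, measured 24 h after chemical dosing. TIMP-2 quantified by ELISA and fitted in both directions relative to DMSO. Cytotoxicity checked in parallel cultures by SRB total-protein staining.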

A short description of test [19]: BSK_hDFCGF_Proliferation: Cell Proliferation Assessment in the BioMAP Diversity Plus: hDFCGF Assay (AID 2283059).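 Further: curves fitted for both rise and fall of signal versus DMSO baseline.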 To be noted: primary human foreskin fibroblasts. The gist of the method: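 This proliferation readout used SRB total-protein staining of human foreskin fibroblasts […], normalized to DMSO with bidirectional curve fitting.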

Active and inactive are the calls of the source. How the source made its calls: active means hit-call score of the fitted dose curve at least 0.9, where 1 is the maximum; inactive means score below 0.9.

With `O=C(O)Cc1ccccc1Nc1c(Cl)cccc1Cl`, the result in test [1], in test [2], in test [3], in test [4], in [6] and in [7] was inactive. For the same compound, the result in [8], in test [9], in test [10], in test [11], in test [12] and in [13] was inactive. Also, the result in [14], in test [15], in test [16], in test [17] and in [18] was inactive. Moreover, the AC50 in test [5] was 20 µM (active).
Consider `Cc1cc(=O)[nH]c(=S)[nH]1`, for which the outcome in test [1], in [2], in test [3], in test [4], in test [5] and in test [6] was inactive. The outcome in [7], in test [8], in test [9], in [10], in test [11] and in [12] was inactive. Moreover, the outcome in test [13], in [14], in test [15], in test [16], in [17] and in [18] was inactive.
Regarding `CCCCC(CC)COC(=O)CC(C(=O)OCC(CC)CCCC)S(=O)(=O)O` (stereo unspecified), the result in test [1], in [3] and in test [4] was inactive. Besides, the concentration at half-maximal activity (AC50) in [2] is 7.42 µM (active); in test [5], 8.52 µM (active); in [6] it was 12.9 µM (active); in test [7], 9.34 µM (active); in test [8], 24.4 µM (active); in test [9], 20 µM (active). The half-maximal activity concentration (AC50) in test [10] was 11.8 µM (active); in test [11] it was 25.7 µM (active); in test [12], 6.62 µM (active); in [13], 9.12 µM (active); in test [14], 11.8 µM (active); in test [15] it was 6.69 µM (active). For the same compound, the AC50 in test [16] is 8.47 µM (active); in [17], 8.83 µM (active).
Turning to `C[Si]1(C)O[Si](C)(C)O[Si](C)(C)O[Si](C)(C)O1`, the result in [1], in [2], in [3], in [4], in [5] and in [6] was inactive. The outcome in [19], in test [7], in test [8], in test [9], in [10] and in test [11] was inactive. Also, the outcome in test [12], in test [13], in [14], in test [15], in [16] and in [17] was inactive. Moreover, the result in test [18] was inactive.
As for `CC(C)(C)c1cc(O)c(C(C)(C)C)cc1O`, the result in test [1], in test [3], in test [4], in [6], in test [8] and in [9] was inactive. Moreover, the outcome in test [11], in [13], in [14], in [15], in test [16] and in test [17] was inactive. Besides, the result in test [18] was inactive. In addition, the half-maximal activity concentration (AC50) is 20 µM (active) in test [2]; 9.11 µM (active) in test [5]; 29.1 µM (active) in [19]; 17.6 µM (active) in test [7]; 20 µM (active) in test [10]; 20 µM (active) in test [12].
`CCc1c(C(=O)NN2CCCCC2)nn(-c2ccc(Cl)cc2Cl)c1-c1ccc(Br)cc1`: the outcome in [1], in test [4] and in test [14] was inactive. The AC50 in test [2] was 4.55 µM (active); in test [3] it was 25.1 µM (active); in test [5] it was 0.483 µM (active); in test [6], 3.39 µM (active); in test [7], 3.75 µM (active); in [8] it was 2.85 µM (active). The half-maximal activity concentration (AC50) in test [9] is 3.54 µM (active); in test [10] it was 4.28 µM (active); in test [11], 3.03 µM (active); in test [12], 3.82 µM (active); in [13], 2.3 µM (active); in test [15], 13.1 µM (active). Further, the AC50 in test [16] was 7.2 µM (active); in [17], 9.35 µM (active).
`C1CCC(SSC2CCCCC2)CC1`: the outcome in test [1], in [3], in [6], in test [9], in test [10] and in [11] was inactive. In addition, the outcome in test [14], in test [16] and in [17] was inactive. Moreover, the AC50 in [2] was 30.4 µM (active); in [4], 28.8 µM (active); in test [5], 11.7 µM (active); in test [7] it was 20 µM (active); in [8], 32.2 µM (active); in test [12] it was 38.4 µM (active). The concentration at half-maximal activity (AC50) in test [13] is 30.8 µM (active); in [15] it was 30 µM (active); in test [18], 5.11 µM (active).

The AC50 is the midpoint of the concentration-response curve, whichever way the signal moves.

Values taken from PubChem BioAssay (EPA / NIEHS).
